# Measured values taken from paper PMC5540273 (PLoS ONE, 2017).
# Test system: KIT
# Settings: concentration: 1 μM, replicates: in singlicate; n = 1
# 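Further: KINOMEscan kinase panel screen.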
row,Compound,%Inh [%]
1,COC(=O)c1c(-c2ccccc2)c2cc(Br)ccc2c(=O)n1Cc1ccc(NC(=O)CCC(=O)O)cc1,38
2,COc1cccc(-n2cnc3c(N)ncnc32)c1 [SKF-97416],12
3,O=C(NCc1cccs1)c1cc(C(=O)c2c(Cl)cccc2Cl)c[nH]1 [GW823670],0
4,C[C@@H]1CC[C@H](C(=O)NC2CCCCC2)CN1c1cc(-c2ccc3c(N)n[nH]c3c2)nc(N)n1 [GSK2291363],27
5,Cc1nnc(-c2ccc3ncn(-c4ccc(S(C)=O)cc4)c3c2)o1 (centres unmarked),29
6,O=C1NC(=O)C(c2ccccc2)=C1Nc1cccc(O)c1 [SB-390534],10
7,COc1ccc(-c2cc3c(C)nc(N)nc3n([C@H]3CC[C@H](OCCO)CC3)c2=O)cn1,7
8,Cc1nnc(-c2ccc(C)c(-c3ccc(C(=O)O)cc3)c2)o1 [GW608005],0
9,Cc1cccc(-c2cc(-c3c[nH]nc3-c3ccccn3)ccn2)c1 [GW679395],35
10,Nc1ncnc2c1ncn2-c1ccc(Cl)cc1 [AH2635],65
11,Cl.NS(=O)(=O)c1cccc(Nc2cc(-c3ccc(F)cc3)n[nH]2)c1 [GW824645],90
12,Fc1cccc(CSc2nnc(-c3ccc4c(c3)CCO4)o2)c1,5
13,CCC(=O)c1c(-c2ccccc2)c2cc(Cl)ccc2c(=O)n1Cc1cc(S(C)(=O)=O)n(CC(N)=O)n1,6
14,FC(F)(F)c1ccc(-c2ncn(CCCN3CCOCC3)c2-c2ccncc2)cc1 [SB-217780],20
15,Cc1ccc(Oc2ccc(Nc3ncnc4cc[nH]c34)cc2C)cn1,16
16,Cc1cccc(-c2nc(Nc3ccc4c(cnn4C)c3)c3ccccc3n2)n1 [GW876731],7
17,O=C(NCCNc1ccnc(Nc2ccc(F)cc2)n1)Nc1ccc2c(c1)OCO2 [GSK1379882],34
18,Nc1ncnc2c1ncn2-c1cccc(F)c1 [SKF-97560],39
19,Cc1nc(N(C)[C@H]2CN(C(=O)CC#N)CC[C@H]2C)c2cc[nH]c2n1,0
20,CCC(=O)c1c(-c2ccccc2)c2cc(Cl)ccc2c(=O)n1Cc1ccc(C(=O)O)cc1,39
21,COc1cc2ncn(-c3cc(OCCCc4ccccc4)c(C(N)=O)s3)c2cc1OC [GSK205189],13
22,CCCC(=O)Nc1n[nH]c2ncc(-c3cccc4ccccc34)cc12 [SB-642057],12
23,CN(C)c1cc(-c2ccc3c(N)n[nH]c3c2)nc(N)n1 [GSK2219329],7
